# Data taken from PMC7862700, “An all-to-all approach to the identification of sequence-specific readers for epigenetic DNA modifications on cytosine”.
# Tests used:
# Test in all cases: DAPPL (digital affinity profiling via proximity ligation, sequencing); 10 mM Tris-HCl pH 7.5, 50 mM NaCl, 1 mM DTT, 4% glycerol, room temperature, 30 min; GST-TFs on glutathione beads, 16-mer random dsDNA library, 0.1% formaldehyde crosslink after washing; high values mean tight binding
# FLI1 = biological target: T1, FLI1 (Homo sapiens, UniProt Q01543 1-452); details: protein: recombinant; tags: N-terminal GST; dsDNA, one strand shown
# T1 sequence: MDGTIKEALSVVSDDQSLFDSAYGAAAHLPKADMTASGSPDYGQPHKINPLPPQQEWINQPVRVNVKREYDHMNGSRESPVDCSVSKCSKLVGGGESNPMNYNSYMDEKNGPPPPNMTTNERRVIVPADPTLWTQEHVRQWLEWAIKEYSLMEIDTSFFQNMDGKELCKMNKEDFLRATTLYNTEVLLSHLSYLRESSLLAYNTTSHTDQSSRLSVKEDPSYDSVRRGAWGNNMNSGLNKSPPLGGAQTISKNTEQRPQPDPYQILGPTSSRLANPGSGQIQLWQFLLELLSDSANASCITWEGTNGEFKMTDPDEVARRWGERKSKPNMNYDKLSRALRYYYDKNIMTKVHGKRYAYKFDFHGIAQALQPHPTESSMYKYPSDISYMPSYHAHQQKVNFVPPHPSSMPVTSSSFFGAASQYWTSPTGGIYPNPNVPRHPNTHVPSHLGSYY
# How it was run: (§1)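 Sequencing on an Illumina NextSeq500 followed washing, crosslinking with 0.1% formaldehyde, proximity ligation (BsaI/T4 ligase, 1 h, 37 °C) and PCR amplification of pools that had been incubated for 30 min at room temperature with 200 nmole of a random double-stranded 16-mer DNA library in Tris/NaCl/DTT/glycerol buffer. Each pool held DNA-barcoded human transcription factors, expressed in yeast as GST fusions and captured on glutathione beads, plus a tag-only sample. Binding signal is a hexamer's read frequency for a factor divided by its frequency in the tag-only sample.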
# ELK1 = biological target: T2, ELK1 (Homo sapiens, UniProt P19419 1-428); details: protein: recombinant; tags: N-terminal GST; dsDNA, one strand shown
# T2 sequence: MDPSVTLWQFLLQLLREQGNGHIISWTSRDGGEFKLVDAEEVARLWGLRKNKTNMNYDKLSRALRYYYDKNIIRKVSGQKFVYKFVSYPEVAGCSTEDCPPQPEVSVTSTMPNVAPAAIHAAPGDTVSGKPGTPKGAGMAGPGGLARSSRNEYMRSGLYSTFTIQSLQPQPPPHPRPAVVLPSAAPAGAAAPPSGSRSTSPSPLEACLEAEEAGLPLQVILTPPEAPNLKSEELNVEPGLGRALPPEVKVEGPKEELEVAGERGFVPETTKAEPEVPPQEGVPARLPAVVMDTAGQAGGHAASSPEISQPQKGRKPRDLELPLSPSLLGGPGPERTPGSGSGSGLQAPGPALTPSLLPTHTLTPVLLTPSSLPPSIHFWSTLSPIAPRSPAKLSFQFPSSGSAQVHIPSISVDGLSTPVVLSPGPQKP
# How it was run: as §1
# GABPA = biological target: T3, GABPA (Homo sapiens, UniProt Q06546 1-454); details: protein: recombinant; tags: N-terminal GST; dsDNA, one strand shown
# T3 sequence: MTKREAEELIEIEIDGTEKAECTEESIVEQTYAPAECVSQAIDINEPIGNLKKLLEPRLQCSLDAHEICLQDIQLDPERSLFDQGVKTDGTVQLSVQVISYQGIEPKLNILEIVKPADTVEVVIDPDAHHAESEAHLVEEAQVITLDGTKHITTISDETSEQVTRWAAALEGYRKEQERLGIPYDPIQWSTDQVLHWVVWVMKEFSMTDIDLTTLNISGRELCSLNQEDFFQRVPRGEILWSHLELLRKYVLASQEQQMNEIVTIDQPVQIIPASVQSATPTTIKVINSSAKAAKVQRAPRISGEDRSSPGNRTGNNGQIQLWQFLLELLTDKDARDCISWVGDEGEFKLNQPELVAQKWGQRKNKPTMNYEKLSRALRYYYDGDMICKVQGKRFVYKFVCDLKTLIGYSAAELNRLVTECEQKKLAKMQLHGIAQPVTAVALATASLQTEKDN
# How it was run: as §1
# ERG = biological target: T4, ERG (Homo sapiens, UniProt P11308 1-479); details: protein: recombinant; tags: N-terminal GST; dsDNA, one strand shown
# T4 sequence: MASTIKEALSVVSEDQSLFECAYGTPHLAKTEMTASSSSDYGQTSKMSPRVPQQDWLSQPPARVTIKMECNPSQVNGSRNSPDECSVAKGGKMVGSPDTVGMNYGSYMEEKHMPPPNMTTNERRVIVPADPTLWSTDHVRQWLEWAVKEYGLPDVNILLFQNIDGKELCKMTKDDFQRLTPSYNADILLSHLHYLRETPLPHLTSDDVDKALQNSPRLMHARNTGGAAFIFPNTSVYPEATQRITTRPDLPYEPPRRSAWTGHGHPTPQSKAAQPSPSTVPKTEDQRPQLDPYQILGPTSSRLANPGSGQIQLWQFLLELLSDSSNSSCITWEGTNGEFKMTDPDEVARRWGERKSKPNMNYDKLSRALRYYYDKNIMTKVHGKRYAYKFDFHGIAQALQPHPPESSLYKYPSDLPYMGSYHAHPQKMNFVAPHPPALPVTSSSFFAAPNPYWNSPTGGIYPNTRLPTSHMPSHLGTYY
# How it was run: as §1
# ELF1 = ELF1 (Homo sapiens, UniProt P32519 1-619); details: protein: recombinant; tags: N-terminal GST; dsDNA, one strand shown
# ELF1, sequence (P32519 whole entry): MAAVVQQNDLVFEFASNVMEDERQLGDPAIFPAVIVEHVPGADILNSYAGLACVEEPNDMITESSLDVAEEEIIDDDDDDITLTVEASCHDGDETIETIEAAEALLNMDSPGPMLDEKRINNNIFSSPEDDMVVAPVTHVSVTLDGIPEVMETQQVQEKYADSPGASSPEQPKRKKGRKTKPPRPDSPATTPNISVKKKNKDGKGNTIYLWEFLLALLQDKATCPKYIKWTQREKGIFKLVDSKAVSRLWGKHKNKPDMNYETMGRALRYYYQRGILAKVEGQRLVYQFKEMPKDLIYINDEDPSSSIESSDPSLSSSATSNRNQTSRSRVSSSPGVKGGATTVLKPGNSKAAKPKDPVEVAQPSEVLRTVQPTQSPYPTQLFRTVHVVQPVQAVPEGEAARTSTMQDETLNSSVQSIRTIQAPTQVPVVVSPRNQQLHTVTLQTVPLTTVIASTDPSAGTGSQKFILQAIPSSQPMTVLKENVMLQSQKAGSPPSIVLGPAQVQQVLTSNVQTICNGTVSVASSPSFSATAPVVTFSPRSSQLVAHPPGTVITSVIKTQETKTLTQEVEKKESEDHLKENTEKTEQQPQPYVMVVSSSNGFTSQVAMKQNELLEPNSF
# How it was run: as §1
# EHF = biological target: T5, EHF (Homo sapiens, UniProt Q9NZC4 1-300); details: protein: recombinant; tags: N-terminal GST; dsDNA, one strand shown
# T5 sequence: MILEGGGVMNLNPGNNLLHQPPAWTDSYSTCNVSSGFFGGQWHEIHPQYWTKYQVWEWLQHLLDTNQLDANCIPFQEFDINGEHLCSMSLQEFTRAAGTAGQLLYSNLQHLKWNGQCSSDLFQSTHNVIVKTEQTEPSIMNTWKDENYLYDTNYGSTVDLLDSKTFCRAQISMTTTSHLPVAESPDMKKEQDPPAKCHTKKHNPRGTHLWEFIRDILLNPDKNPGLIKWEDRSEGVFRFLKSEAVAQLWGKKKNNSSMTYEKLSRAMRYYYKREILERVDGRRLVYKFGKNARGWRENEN
# How it was run: as §1
# SPI1 = SPI1 (Homo sapiens, UniProt P17947 1-270); details: protein: recombinant; tags: N-terminal GST; dsDNA, one strand shown
# How it was run: as §1
# SPIB = SPIB (Homo sapiens, UniProt Q01892 1-262); details: protein: recombinant; tags: N-terminal GST; dsDNA, one strand shown
# SPIB, sequence (Q01892 whole entry): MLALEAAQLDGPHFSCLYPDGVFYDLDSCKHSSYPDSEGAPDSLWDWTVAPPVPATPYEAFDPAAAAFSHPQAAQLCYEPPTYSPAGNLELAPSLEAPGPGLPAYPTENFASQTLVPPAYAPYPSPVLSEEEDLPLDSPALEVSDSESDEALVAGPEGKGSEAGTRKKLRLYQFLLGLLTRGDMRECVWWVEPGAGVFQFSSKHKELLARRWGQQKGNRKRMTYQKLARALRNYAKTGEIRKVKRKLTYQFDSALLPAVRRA
# How it was run: as §1
# ELK3 = biological target: T6, ELK3 (Homo sapiens, UniProt P41970 1-407); details: protein: recombinant; tags: N-terminal GST; dsDNA, one strand shown
# T6 sequence: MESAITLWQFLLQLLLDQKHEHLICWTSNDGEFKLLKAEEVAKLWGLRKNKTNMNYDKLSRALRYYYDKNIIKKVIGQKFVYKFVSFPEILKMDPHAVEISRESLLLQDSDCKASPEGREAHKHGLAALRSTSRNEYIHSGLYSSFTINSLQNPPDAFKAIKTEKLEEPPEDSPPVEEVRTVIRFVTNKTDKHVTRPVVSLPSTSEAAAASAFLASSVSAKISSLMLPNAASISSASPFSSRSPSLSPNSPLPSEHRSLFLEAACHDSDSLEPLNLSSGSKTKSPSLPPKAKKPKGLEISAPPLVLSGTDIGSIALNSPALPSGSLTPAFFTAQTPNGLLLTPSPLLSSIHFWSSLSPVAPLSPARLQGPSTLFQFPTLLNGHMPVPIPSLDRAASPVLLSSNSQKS
# How it was run: as §1
# FEV = biological target: T7, FEV (Homo sapiens, UniProt Q99581 1-238); details: protein: recombinant; tags: N-terminal GST; dsDNA, one strand shown
# T7 sequence: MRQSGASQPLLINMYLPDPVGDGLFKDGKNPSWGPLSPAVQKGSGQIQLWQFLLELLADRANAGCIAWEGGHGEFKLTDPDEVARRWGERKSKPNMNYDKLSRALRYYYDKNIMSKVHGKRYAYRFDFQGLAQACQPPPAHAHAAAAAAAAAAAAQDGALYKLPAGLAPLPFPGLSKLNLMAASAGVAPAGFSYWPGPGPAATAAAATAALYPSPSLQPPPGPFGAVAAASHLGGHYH
# How it was run: as §1
# ETV5 = ETV5 (Homo sapiens, UniProt P41161 1-510); details: protein: recombinant; tags: N-terminal GST; dsDNA, one strand shown
# ETV5, sequence (P41161 whole entry): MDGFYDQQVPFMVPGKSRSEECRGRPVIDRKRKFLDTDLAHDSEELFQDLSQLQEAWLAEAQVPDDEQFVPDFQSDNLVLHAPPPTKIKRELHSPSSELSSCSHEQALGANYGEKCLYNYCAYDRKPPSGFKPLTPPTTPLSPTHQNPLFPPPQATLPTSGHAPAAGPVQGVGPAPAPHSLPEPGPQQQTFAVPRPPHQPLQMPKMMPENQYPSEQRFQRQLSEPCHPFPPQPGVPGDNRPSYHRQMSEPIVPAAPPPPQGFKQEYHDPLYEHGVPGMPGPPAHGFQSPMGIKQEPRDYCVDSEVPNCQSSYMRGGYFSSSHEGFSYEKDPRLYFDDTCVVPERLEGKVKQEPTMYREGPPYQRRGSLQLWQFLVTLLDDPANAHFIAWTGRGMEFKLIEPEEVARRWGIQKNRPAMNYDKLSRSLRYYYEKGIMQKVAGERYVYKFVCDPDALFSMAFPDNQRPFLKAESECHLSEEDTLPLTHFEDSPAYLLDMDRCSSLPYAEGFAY
# How it was run: as §1
# HSF1 = HSF1 (Homo sapiens, UniProt Q00613 1-529); details: protein: recombinant; tags: N-terminal GST; chain copies: 3; dsDNA, one strand shown
# HSF1, sequence (Q00613 whole entry): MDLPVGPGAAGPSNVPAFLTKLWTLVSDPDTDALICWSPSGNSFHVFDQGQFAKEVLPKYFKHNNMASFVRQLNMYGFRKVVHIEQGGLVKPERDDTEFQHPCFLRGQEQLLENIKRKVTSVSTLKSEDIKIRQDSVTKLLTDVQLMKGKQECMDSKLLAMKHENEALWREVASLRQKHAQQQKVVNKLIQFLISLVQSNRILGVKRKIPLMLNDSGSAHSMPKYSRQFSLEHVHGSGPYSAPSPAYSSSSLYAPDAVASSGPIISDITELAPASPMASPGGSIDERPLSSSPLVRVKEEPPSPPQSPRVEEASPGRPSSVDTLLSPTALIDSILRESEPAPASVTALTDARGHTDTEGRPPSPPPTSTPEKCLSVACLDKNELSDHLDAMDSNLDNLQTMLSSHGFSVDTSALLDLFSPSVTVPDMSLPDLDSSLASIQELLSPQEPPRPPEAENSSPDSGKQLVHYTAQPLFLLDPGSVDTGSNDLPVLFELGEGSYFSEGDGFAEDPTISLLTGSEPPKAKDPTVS
# How it was run: as §1
# SPIC = biological target: T8, SPIC (Homo sapiens, UniProt Q8N5J4 1-248); details: protein: recombinant; tags: N-terminal GST; dsDNA, one strand shown
# T8 sequence: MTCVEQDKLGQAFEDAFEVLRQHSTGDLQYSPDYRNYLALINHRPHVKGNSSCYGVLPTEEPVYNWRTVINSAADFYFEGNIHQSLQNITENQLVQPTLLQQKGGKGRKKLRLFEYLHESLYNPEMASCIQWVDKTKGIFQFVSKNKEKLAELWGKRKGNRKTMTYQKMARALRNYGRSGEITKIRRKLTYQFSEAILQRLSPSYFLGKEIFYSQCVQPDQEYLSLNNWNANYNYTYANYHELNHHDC
# How it was run: as §1
# ELF4 = ELF4 (Homo sapiens, UniProt Q99607 1-663); details: protein: recombinant; tags: N-terminal GST; dsDNA, one strand shown
# ELF4, sequence (Q99607 whole entry): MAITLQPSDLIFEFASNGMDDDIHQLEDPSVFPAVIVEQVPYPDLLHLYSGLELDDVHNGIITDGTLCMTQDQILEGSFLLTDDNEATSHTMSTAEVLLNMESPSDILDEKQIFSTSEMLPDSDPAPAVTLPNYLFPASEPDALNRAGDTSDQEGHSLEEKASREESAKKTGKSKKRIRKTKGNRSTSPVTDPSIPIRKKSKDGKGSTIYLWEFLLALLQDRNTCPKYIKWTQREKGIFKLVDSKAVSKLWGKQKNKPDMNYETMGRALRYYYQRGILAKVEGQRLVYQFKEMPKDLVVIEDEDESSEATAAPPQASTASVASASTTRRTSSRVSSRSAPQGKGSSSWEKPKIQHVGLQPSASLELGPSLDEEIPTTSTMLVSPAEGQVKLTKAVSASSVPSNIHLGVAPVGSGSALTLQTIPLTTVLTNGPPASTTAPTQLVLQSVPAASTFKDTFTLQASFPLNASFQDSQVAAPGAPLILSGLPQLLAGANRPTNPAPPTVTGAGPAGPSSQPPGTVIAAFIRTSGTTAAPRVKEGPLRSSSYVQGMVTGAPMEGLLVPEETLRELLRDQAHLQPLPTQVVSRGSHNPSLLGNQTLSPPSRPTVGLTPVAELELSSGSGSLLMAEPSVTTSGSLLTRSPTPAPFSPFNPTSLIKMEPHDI
# How it was run: as §1
# ELK4 = biological target: T9, ELK4 (Homo sapiens, UniProt P28324-2 1-405); details: protein: recombinant; tags: N-terminal GST; dsDNA, one strand shown
# T9 sequence: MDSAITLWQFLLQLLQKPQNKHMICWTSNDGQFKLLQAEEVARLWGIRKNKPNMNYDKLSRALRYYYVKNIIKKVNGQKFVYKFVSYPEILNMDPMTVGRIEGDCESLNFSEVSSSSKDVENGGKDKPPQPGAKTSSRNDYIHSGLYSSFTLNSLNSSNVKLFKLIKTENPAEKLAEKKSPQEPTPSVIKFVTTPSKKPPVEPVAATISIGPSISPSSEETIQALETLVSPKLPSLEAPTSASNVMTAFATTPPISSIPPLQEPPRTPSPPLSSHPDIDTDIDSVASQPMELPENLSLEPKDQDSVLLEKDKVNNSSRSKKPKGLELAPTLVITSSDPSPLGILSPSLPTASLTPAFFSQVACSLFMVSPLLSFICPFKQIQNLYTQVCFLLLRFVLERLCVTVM
# How it was run: as §1
# ETV2 = biological target: T10, ETV2 (Homo sapiens, UniProt O00321 1-342); details: protein: recombinant; tags: N-terminal GST; dsDNA, one strand shown
# T10 sequence: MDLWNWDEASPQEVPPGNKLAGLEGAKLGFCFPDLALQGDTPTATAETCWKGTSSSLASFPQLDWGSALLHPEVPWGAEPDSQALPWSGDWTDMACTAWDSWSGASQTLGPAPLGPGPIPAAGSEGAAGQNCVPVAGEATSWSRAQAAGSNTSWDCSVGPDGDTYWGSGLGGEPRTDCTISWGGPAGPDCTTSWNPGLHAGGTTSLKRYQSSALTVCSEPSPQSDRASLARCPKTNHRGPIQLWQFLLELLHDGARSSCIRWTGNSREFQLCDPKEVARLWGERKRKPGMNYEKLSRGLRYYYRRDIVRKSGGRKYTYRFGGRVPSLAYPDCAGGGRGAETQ
# How it was run: as §1
# ELF3 = biological target: T11, ELF3 (Homo sapiens, UniProt P78545 1-371); details: protein: recombinant; tags: N-terminal GST; dsDNA, one strand shown
# T11 sequence: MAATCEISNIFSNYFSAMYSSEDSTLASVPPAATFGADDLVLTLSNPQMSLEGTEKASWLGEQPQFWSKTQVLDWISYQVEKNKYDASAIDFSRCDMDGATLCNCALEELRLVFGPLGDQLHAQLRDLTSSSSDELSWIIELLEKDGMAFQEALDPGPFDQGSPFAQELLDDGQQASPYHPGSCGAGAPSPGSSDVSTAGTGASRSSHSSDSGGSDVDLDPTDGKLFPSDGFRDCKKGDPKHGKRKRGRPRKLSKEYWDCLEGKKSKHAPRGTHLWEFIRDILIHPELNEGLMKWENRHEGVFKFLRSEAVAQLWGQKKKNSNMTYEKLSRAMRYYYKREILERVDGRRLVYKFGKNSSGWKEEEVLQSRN
# How it was run: as §1
# CRX = CRX (Homo sapiens, UniProt O43186 1-299); details: protein: recombinant; tags: N-terminal GST; dsDNA, one strand shown
# CRX, sequence (O43186 whole entry): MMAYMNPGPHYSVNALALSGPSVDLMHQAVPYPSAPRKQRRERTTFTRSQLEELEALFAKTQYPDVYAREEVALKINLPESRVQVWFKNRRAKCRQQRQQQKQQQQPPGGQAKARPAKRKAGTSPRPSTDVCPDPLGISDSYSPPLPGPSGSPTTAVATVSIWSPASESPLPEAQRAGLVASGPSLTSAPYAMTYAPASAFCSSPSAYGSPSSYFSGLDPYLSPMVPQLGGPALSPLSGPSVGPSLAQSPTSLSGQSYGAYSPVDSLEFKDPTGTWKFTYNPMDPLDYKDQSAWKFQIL
# How it was run: as §1
# ETV1 = ETV1 (Homo sapiens, UniProt P50549 1-477); details: protein: recombinant; tags: N-terminal GST; dsDNA, one strand shown
# ETV1, sequence (P50549 whole entry): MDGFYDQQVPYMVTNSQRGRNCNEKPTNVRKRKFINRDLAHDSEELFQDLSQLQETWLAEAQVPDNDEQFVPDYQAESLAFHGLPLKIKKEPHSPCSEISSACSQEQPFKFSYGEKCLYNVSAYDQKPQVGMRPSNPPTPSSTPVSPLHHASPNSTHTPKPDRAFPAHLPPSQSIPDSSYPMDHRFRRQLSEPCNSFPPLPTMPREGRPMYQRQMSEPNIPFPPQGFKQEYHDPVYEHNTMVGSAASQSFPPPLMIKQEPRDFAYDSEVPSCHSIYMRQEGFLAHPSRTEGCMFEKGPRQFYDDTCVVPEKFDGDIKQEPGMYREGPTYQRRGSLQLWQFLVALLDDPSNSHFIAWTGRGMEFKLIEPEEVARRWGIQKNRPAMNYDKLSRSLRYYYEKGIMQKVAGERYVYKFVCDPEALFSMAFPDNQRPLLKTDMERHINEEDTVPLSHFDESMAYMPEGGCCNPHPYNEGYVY
# How it was run: as §1
sequence,measurement,setting,value
AAACAC,binding signal,FLI1,"1.25 fold enrichment (6-mer frequency, TF over GST control)"
same,binding signal,ELK1,"1.33 fold enrichment (6-mer frequency, TF over GST control)"
same,binding signal,GABPA,"1.24 fold enrichment (6-mer frequency, TF over GST control)"
same,binding signal,ERG,"1.33 fold enrichment (6-mer frequency, TF over GST control)"
same,binding signal,ELF1,"1.31 fold enrichment (6-mer frequency, TF over GST control)"
same,binding signal,EHF,"1.35 fold enrichment (6-mer frequency, TF over GST control)"
same,binding signal,SPI1,"1.3 fold enrichment (6-mer frequency, TF over GST control)"
same,binding signal,SPIB,"1.27 fold enrichment (6-mer frequency, TF over GST control)"
same,binding signal,ELK3,"1.24 fold enrichment (6-mer frequency, TF over GST control)"
same,binding signal,FEV,"1.31 fold enrichment (6-mer frequency, TF over GST control)"
same,binding signal,ETV5,"1.24 fold enrichment (6-mer frequency, TF over GST control)"
same,binding signal,HSF1,"1.09 fold enrichment (6-mer frequency, TF over GST control)"
same,binding signal,SPIC,"1.24 fold enrichment (6-mer frequency, TF over GST control)"
same,binding signal,ELF4,"1.34 fold enrichment (6-mer frequency, TF over GST control)"
same,binding signal,ELK4,"1.27 fold enrichment (6-mer frequency, TF over GST control)"
same,binding signal,ETV2,"1.36 fold enrichment (6-mer frequency, TF over GST control)"
same,binding signal,ELF3,"1.33 fold enrichment (6-mer frequency, TF over GST control)"
same,binding signal,CRX,"1.05 fold enrichment (6-mer frequency, TF over GST control)"
same,binding signal,ETV1,"1.26 fold enrichment (6-mer frequency, TF over GST control)"
